The panel holds about 79,000 compounds, 15% with a hit somewhere; the sample as a whole holds those more often. A number with no mark means an inactive call. The source made the active and inactive calls. Rule as the data show it: active = growth inhibition above about 70%; inactive = the rest.
Legend:
[1] = NCI Yeast Anticancer Drug Screen. Data for the rad50 strain (AID 155);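 also: 0% = growth of vehicle-only cultures of the same strain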; conditions: S. cerevisiae rad50 strain growth inhibition, hits give high values
Procedure, shortened: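 Cells are treated with compound, grown, and their growth is then scored against vehicle-only cultures of the same repair-deficient yeast strain.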

[2] = NCI Yeast Anticancer Drug Screen. Data for the mec2-1 strain (AID 157); conditions: S. cerevisiae mec2-1 strain, hits give high values
Procedure, shortened: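 Test agents were screened against the mec2-1 yeast strain, with defined DNA repair or cell cycle alteration. Growth was scored as inhibition against vehicle-only controls.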

[3] = NCI Yeast Anticancer Drug Screen. Data for the sgs1 mgt1 strain (AID 161);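 also: 0% = growth of cultures given vehicle only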; conditions: S. cerevisiae sgs1 mgt1 strain, hits give high values
Procedure, shortened: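 Inhibition of yeast growth, normalised to vehicle-treated controls, is reported for a strain bearing genetic alterations in DNA damage repair.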

[4] = NCI Yeast Anticancer Drug Screen. Data for the cln2 rad14 strain (AID 165);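 also: 0% = growth equal to vehicle treated cultures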; conditions: S. cerevisiae cln2 rad14 strain, hits give high values
Procedure, shortened: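 Growth of compound-exposed yeast (cln2 rad14 genotype) measured and expressed as inhibition relative to vehicle.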

[5] = NCI Yeast Anticancer Drug Screen. Data for the bub3 strain (AID 167); conditions: S. cerevisiae bub3 mutant strain, hits give high values
Procedure, shortened: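 Part of a panel of yeast mutants defective in DNA damage repair or cell cycle regulation. Each strain is grown with compound, and inhibition is calculated relative to solvent-treated cultures.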

[6] = NCI Yeast Anticancer Drug Screen. Data for the mlh1 rad18 strain (AID 175); conditions: S. cerevisiae mlh1 rad18 strain growth inhibition, hits give high values
Procedure, shortened: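 In this whole-cell yeast screen, a strain with altered DNA damage repair is challenged with compound, and its growth is measured against matched vehicle-treated controls.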

[7] = at 5.0 µM (retest, dose inferred, filed as 0.5)
[8] = at 50.0 µM (retest, dose inferred, filed as 5.0)

SMILES | growth inhibition [1, 7] | growth inhibition [1, 8] | growth inhibition ([1]; at 50.0 µM) | growth inhibition [2, 7] | growth inhibition [2, 8] | growth inhibition ([2]; at 50.0 µM) | growth inhibition [3, 7] | growth inhibition [3, 8] | growth inhibition ([3]; at 50.0 µM) | growth inhibition [4, 7] | growth inhibition [4, 8] | growth inhibition ([4]; at 50.0 µM) | growth inhibition [5, 7] | growth inhibition [5, 8] | growth inhibition ([5]; at 50.0 µM) | growth inhibition [6, 7] | growth inhibition [6, 8] | growth inhibition ([6]; at 50.0 µM)
C=C1CC(C)(C)C(c2ccccc2)OC1=O (stereo not drawn) | 1% | 60% | 53% | 7% | 80% (active) | 31.7% | 8% | 98% (active) | 97.1% (active) | -4% | 25% | 5.55% | -7% | 80% (active) | 73.5% (active) | 13% | 87% (active) | 77.8% (active)
CC[C@H]1CN2CCc3cc(OC)c(OC)cc3[C@@H]2C[C@@H]1C[C@H]1NCCc2cc(OC)c(OC)cc21 | 0% | 12% | -7.4% | -10% | -2% | -4.65% | 1% | 3% | 4% | 1% | 17% | 7.5% | 3% | 0% | 2.55% | 1% | 3% | 8.25%
[O-][n+]1ccccc1Sc1nc(Sc2cccc[n+]2[O-])nc(Sc2cccc[n+]2[O-])n1 | 98% (active) | 99% (active) | 89.8% (active) | 99% (active) | 99% (active) | 91.7% (active) | 99% (active) | 98% (active) | 92.7% (active) | 98% (active) | 98% (active) | 90% (active) | 98% (active) | 99% (active) | 90.3% (active) | 100% (active) | 99% (active) | 88.4% (active)
NC(=S)NNc1c([N+](=O)[O-])cnn(-c2ccccc2)c1=O | 18% | 30% | 3.85% | -28% | 3% | 3.05% | -27% | -13% | 9.7% | -9% | 16% | 20.3% | -19% | 21% | -4.75% | -22% | -25% | 71.2% (active)
COc1ccc(/C=C\Cc2cc3c(cc2OCCO)OCO3)cc1 | 3% | 92% (active) | 96.7% (active) | 7% | 95% (active) | 96.7% (active) | 7% | 97% (active) | 97.8% (active) | 1% | 82% (active) | 69.6% | -1% | 96% (active) | 85.6% (active) | -2% | 97% (active) | 97.2% (active)
O=C1C2C3CCC(O3)C2C(=O)N1c1cccc2ccccc12 (stereo not drawn) | -1% | -27% | -1.2% | -5% | -5% | 8.15% | -3% | 1% | 49% | 0% | 1% | -7.35% | 0% | 7% | -10.4% | 0% | 5% | 8.3%

— PubChem BioAssay (NCI)
